A short description of assay [1]: qHTS assay to test for compound auto fluorescence at 535 nm (green) in HEK293 cells (AID 720680). (Quantitative high-throughput screening tests each substance at several concentrations.)
A short description of assay [2]: qHTS assay to test for compound auto fluorescence at 535 nm (green) in HEK293 cell free culture (AID 720682). A digest of the protocol: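 Green-label autofluorescence (485 nm excitation, 535 nm emission) measured on compound added to cell-free culture medium (DMEM, 10% FBS). Output is expressed relative to fluorescein.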
Assay [3] is described as follows: qHTS assay to test for compound auto fluorescence at 590 nm (red) in HEK293 cell free culture (AID 720683). A digest of the protocol:
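Tox21 10K library compounds were pinned into cell-free DMEM with 10% FBS and fluorescence was read at excitation 540 nm. Activity is expressed as Rose Bengal sodium equivalency.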

Assay [4] in a line: qHTS assay to test for compound auto fluorescence at 590 nm (red) in HepG2 cell free culture (AID 720684). A digest of the protocol: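 Readout: intrinsic compound fluorescence at 590 nm emission after 540 nm excitation, scaled to Rose Bengal sodium. Matrix was cell-free MEM with 10% FBS; DMSO vehicle wells served as control.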
The nature of assay [5]: qHTS assay to test for compound auto fluorescence at 460 nm (blue) in HepG2 cell free culture (AID 720685). The gist of the method: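 Cell-free plates of MEM plus 10% FBS received 23 nL compound or DMSO vehicle; blue-channel (405/460 nm) intensity scored against triamterene as reference fluorophore.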
Assay [6] can be described thus: qHTS assay to test for compound auto fluorescence at 535 nm (green) in HepG2 cell free culture (AID 720686).
Assay [7] can be described thus: qHTS assay to test for compound auto fluorescence at 460 nm (blue) in HepG2 cells (AID 720687). The gist of the method: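 Cells (2,000/well in MEM with 10% FBS) attached overnight at 37 C, then were exposed to compound or DMSO for 1 hr at 37 C, 5% CO2. Fluorescence read at Ex/Em 405/460 nm, expressed as triamterene-equivalent signal.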
Assay [8] concerns the target Glucocorticoid receptor (Homo sapiens) (UniProt P04150). Briefly: qHTS assay to identify small molecule agonists of the glucocorticoid receptor (GR) signaling pathway (AID 720691; active = well fitted activation curve with a large enough effect in the signal ratio in the repeat runs, not every such curve was filed as active; the % refers to the signal ratio; also: potency is read from the fitted curve at half-maximal effect). As to conditions: GR-bla HeLa, beta-lactamase reporter ratio, 18 h; activation: at 62.4 µM (top of the series). The gist of the method: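 Agonist-mode qHTS in HeLa cells stably expressing a glucocorticoid-response-element beta-lactamase reporter. Fluorescence intensity read with FRET substrate (2 h, room temperature) after 18 h compound treatment at 37 C.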

Assay [9] in a line: qHTS assay to identify small molecule antagonists of the glucocorticoid receptor (GR) signaling pathway - cell viability counter screen (AID 720693). Also: nearly all actives have a fitted effect of over 55% in size. Also: potency is read from the fitted curve at half-maximal effect.
Assay [10] is described as follows: qHTS assay for identifying genotoxic compounds that show differential cytotoxicity against isogenic chicken DT40 cell lines with known DNA damage response pathways - wild type cell line (AID 743012). Also: nearly all actives have a fitted effect of over 60% in size. Also: potency is read from the fitted curve at half-maximal effect. The gist of the method: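 Viability by ATP luminescence (CellTiter-Glo, 30 min RT) after 40 h compound treatment at 37 C/5% CO2, using 300 parental DNA repair-proficient DT40 cells per well.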

A short description of assay [11]: qHTS assay for identifying genotoxic compounds that show differential cytotoxicity against isogenic chicken DT40 cell lines with known DNA damage response pathways - Rev3 mutant cell line (AID 743014). Also: nearly all actives have a fitted effect of over 55% in size. Also: potency is read from the fitted curve at half-maximal effect.
The nature of assay [12]: qHTS assay for identifying genotoxic compounds that show differential cytotoxicity against isogenic chicken DT40 cell lines with known DNA damage response pathways - Rad54/Ku70 mutant cell line (AID 743015). Also: nearly all actives have a fitted effect of over 60% in size. Also: potency is read from the fitted curve at half-maximal effect.
Assay [13] in a line: qHTS assay to identify small molecule antagonists of the androgen receptor (AR) signaling pathway - cell viability counter screen (AID 743033; also: nearly all actives have a fitted effect of over 45% in size; also: potency is read from the fitted curve at half-maximal effect).
Assay [14] deals with Androgen receptor (Homo sapiens) (UniProt P10275). Briefly: qHTS assay to identify small molecule agonists of the androgen receptor (AR) signaling pathway using the MDA cell line (AID 743040; also: nearly all actives have a fitted effect of over 20% in size). The gist of the method:
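Agonist activity is measured as luciferase luminescence in human MDA-kb2 cells whose MMTV reporter responds to both AR and GR. Compounds in DMSO incubate 16 h at 37C, 0% CO2, and ONE-Glo is read after 30 min.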

Assay [15] can be described thus: qHTS assay to identify small molecule antagonists of the androgen receptor (AR) signaling pathway using the MDA cell line - cell viability counter screen (AID 743041; also: nearly all actives have a fitted effect of over 45% in size; also: potency is read from the fitted curve at half-maximal effect). The gist of the method: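 qHTS viability read-out; MDA-kb2 AR-luc; R1881-stimulated; 16 h exposure at 37C, 0% CO2; CellTiter-Fluor, 30 min; fluorescence intensity.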
Assay [16] has as its target Androgen receptor (Homo sapiens) (UniProt P10275). Briefly: qHTS assay to identify small molecule antagonists of the androgen receptor (AR) signaling pathway using the MDA cell line (AID 743042; also: nearly all actives have a fitted effect of over 55% in size; also: potency is read from the fitted curve at half-maximal effect). The gist of the method: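 MDA-kb2 cells (human breast carcinoma, stably carrying an MMTV-luciferase reporter responsive to AR and GR) were plated at 3,000 cells/well and preincubated 5 hr at 37C, then given compound plus R1881 agonist for 16 h. ONE-Glo luminescence was read.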

The target in assay [17] is Glucocorticoid receptor (Homo sapiens) (UniProt P04150). Briefly: qHTS assay to identify small molecule antagonists of the glucocorticoid receptor (GR) signaling pathway (AID 720692; active = well fitted inhibition curve with a large enough effect in the signal ratio in the repeat runs, not every such curve was filed as active; the % refers to the signal ratio; also: potency is read from the fitted curve at half-maximal effect). The gist of the method: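 Inhibition of dexamethasone-driven (5 nM final) beta-lactamase expression was measured in GRE-reporter HeLa cells over 18 h at 37C. Fluorescence was read after 2 h with the B/G FRET substrate at room temperature.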
Sequence of Glucocorticoid receptor (Homo sapiens) (P04150 whole entry, looked up): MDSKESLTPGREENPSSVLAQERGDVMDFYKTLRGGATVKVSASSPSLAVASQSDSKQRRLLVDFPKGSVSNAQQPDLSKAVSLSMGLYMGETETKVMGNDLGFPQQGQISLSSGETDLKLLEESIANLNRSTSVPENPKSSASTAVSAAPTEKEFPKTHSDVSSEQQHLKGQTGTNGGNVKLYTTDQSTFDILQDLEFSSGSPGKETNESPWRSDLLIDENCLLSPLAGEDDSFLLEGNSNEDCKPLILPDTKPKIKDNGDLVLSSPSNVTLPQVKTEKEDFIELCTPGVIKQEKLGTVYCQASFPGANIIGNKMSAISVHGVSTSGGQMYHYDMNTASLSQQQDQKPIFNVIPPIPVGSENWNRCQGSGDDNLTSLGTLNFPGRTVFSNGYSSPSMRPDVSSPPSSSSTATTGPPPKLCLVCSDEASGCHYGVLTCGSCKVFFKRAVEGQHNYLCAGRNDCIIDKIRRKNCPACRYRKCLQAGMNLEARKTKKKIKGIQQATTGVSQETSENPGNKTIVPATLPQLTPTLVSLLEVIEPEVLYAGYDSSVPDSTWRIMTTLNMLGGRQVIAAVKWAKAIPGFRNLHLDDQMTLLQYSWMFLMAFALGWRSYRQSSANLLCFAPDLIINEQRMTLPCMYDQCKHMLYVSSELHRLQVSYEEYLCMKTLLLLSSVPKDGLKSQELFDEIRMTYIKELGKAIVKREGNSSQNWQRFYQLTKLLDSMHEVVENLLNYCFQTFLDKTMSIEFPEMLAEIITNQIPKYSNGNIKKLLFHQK

Assay [18] can be described thus: qHTS assay to test for compound auto fluorescence at 460 nm (blue) in HEK293 cell free culture (AID 720681). The gist of the method: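 Test compounds were pinned into cell-free culture medium (DMEM with 10% FBS) and fluorescence was read directly at Ex/Em 405/460 nm. Signals were expressed as fluorescence equivalents of triamterene, with DMSO vehicle as control.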

Assay [19] addresses Androgen receptor (Homo sapiens) (UniProt P10275). Briefly: qHTS assay to identify small molecule antagonists of the androgen receptor (AR) signaling pathway (AID 743035; active = well fitted inhibition curve with a large enough effect in the signal ratio in the repeat runs, not every such curve was filed as active; the % refers to the signal ratio; also: potency is read from the fitted curve at half-maximal effect). A digest of the protocol: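 Antagonist mode: AR-bla HEK293 cells co-treated with test compounds and agonist R1881 for 16 h at 37C, 5% CO2. Beta-lactamase activity read as FRET fluorescence after 2 h room-temperature substrate loading.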

For assay [20] the target is unchanged. Briefly: qHTS assay to identify small molecule agonists of the androgen receptor (AR) signaling pathway (AID 743036; active = well fitted activation curve with a large enough effect in the signal ratio in the repeat runs, with a control signal flat, not every such curve was filed as active; the % refers to the signal ratio). A digest of the protocol: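 AR-UAS-bla HEK293 cells, plated 4 h before dosing, were treated with compound for 16 h at 37C. beta-Lactamase reporter read after 2 h with LiveBLAzer B/G FRET substrate at room temperature.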

Records with an inconclusive call do not appear. Activity calls are given as the source filed them. Unless noted, calls follow the shape of the dose curve; as a rule, active = well fitted curve in the direction sought with a large enough effect in the repeat runs; inconclusive = weak or mixed curves; inactive = no such curve, though single readings can be large; an effect the other way counts as inactive or inconclusive.

Sequence of Androgen receptor (Homo sapiens) (P10275 whole entry, looked up): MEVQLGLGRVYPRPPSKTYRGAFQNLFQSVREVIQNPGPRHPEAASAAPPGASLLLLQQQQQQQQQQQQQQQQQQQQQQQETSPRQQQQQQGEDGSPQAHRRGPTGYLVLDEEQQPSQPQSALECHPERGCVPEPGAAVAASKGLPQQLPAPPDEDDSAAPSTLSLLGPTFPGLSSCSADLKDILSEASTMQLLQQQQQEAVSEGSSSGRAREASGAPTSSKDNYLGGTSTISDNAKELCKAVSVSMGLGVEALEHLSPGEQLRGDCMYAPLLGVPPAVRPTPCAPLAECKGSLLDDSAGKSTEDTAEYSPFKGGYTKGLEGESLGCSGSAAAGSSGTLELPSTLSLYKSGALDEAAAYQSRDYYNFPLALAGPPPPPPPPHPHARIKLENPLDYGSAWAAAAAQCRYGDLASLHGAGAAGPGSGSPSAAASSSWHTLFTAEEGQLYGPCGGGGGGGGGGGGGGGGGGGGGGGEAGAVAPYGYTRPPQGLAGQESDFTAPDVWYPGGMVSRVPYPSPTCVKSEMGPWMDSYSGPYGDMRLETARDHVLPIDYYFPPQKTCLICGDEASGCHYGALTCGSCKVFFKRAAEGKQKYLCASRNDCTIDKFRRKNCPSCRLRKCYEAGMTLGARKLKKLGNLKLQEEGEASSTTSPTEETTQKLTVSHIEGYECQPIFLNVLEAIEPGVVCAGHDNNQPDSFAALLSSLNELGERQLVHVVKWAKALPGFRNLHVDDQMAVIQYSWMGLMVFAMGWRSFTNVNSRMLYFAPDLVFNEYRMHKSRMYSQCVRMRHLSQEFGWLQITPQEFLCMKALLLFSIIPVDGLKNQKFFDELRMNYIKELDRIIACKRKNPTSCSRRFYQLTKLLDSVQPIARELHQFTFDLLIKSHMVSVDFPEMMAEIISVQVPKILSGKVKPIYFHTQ

As for `CC#CCC(C)[C@H](O)/C=C/[C@@H]1[C@H]2c3cccc(CCCC(=O)O)c3O[C@H]2C[C@H]1O` (some centres undefined), the Potency result in assay [1], in [2], in assay [3], in assay [4], in assay [6] and in assay [8] was “inactive” each time. The Potency result in assay [9], in [10], in [11], in [12], in [13] and in assay [14] was “inactive” in each case. For the same compound, the Potency result in [15] and in [16] was “inactive” in each case. The compound was classed as inactive in [5] and in [7].
For the compound `Cc1ncc(COP(=O)(O)O)c(CN)c1O`, the Potency entry in [1], in [2], in assay [3], in assay [4], in assay [6] and in assay [8] was “inactive” in each case. Besides, the Potency entry in assay [17], in [9], in [10], in [12] and in assay [13] was “inactive” throughout. Also, the outcome in assay [5] and in assay [7] was inactive.
For the compound `CCN(CC)CCC(=O)N1c2ccccc2Sc2ccc(C(F)(F)F)cc21`, the Potency entry in assay [18], in [2], in [3], in assay [4], in assay [6] and in assay [8] was “inactive” in each case. Moreover, the Potency entry in assay [9] and in [13] was “inactive” each time. Moreover, the compound was called inactive in assay [5] and in assay [7]. The Potency in assay [17] is 23.9 µM (active); in assay [10], 5.96 µM (active); in assay [11], 10.6 µM (active); in [12], 8.41 µM (active).
As for `CC[C@H]1OC(=O)[C@H](C)[C@@H](O[C@H]2C[C@@](C)(OC)[C@@H](O)[C@H](C)O2)[C@H](C)[C@@H](O[C@@H]2O[C@H](C)C[C@H](N(C)C)[C@H]2O)[C@](C)(O)C[C@@H](C)[C@@H]2N[C@@H](COCCOC)O[C@@H]([C@H]2C)[C@]1(C)O`, the Potency entry in [1], in assay [2], in assay [4], in [6], in assay [9] and in assay [10] was “inactive” in each case. Further, the Potency result in assay [12] and in assay [13] was “inactive” throughout. Further, the compound was classed as inactive in assay [5] and in [7].
Consider `CN1CCCC(CN2c3ccccc3Sc3ccccc32)C1` (centres undefined), for which the Potency result in [1], in [2], in assay [3], in assay [4], in assay [8] and in assay [17] was “inactive” throughout. Further, the Potency entry in assay [9] and in [13] was “inactive” in each case. Also, the call in [5] and in assay [7] was inactive. Further, the Potency in [10] was 7.5 µM (active); in [11], 8.41 µM (active); in assay [12] it was 9.44 µM (active).
Take `COC(=O)C1=C(C)NC(C)=C(C(=O)O[C@H]2CCN(Cc3ccccc3)C2)[C@H]1c1cccc([N+](=O)[O-])c1`: the Potency entry in assay [18], in assay [2], in assay [3], in assay [4], in assay [6] and in [8] was “inactive” throughout. Besides, the Potency entry in [9], in assay [13], in assay [20] and in assay [14] was “inactive” each time. The compound was called inactive in assay [5] and in assay [7]. In addition, the Potency in [17] was 23.9 µM (active); in [10], 10.6 µM (active); in [11] it was 18.8 µM (active); in [12], 13.3 µM (active); in [19], 26.8 µM (active).
Take `CC(=O)Nc1c(I)c(C(=O)N[C@H]2C(O)O[C@H](CO)[C@@H](O)[C@@H]2O)c(I)c(N(C)C(C)=O)c1I` (some centres undefined): the Potency entry in assay [1], in [2], in [3], in [4], in assay [6] and in assay [8] was “inactive” each time. Further, the Potency result in [9], in assay [10], in assay [11], in assay [12], in assay [13] and in [15] was “inactive” in each case. In addition, the compound was called inactive in assay [5] and in [7].
As to `C#CCC(Cc1cnc2nc(N)nc(N)c2n1)c1ccc(C(=O)N[C@@H](CCC(=O)O)C(=O)O)cc1` (some centres undefined), the Potency entry in assay [1], in assay [2], in assay [3], in [4], in [6] and in assay [8] was “inactive” each time. Besides, the Potency entry in assay [17], in assay [9], in [19], in assay [14], in assay [15] and in assay [16] was “inactive” in each case. Further, the Potency in assay [10] was 0.0106 µM (active); in assay [11], 0.0168 µM (active); in [12] it was 0.0237 µM (active); in assay [13], 0.169 µM (active).
On to `C[C@]12C=CC(=O)N[C@@H]1CC[C@@H]1[C@@H]2CC[C@]2(C)[C@@H](C(=O)Nc3cc(C(F)(F)F)ccc3C(F)(F)F)CC[C@@H]12`, for which the Potency entry in assay [1], in [2], in assay [3], in assay [4], in assay [6] and in [9] was “inactive” throughout. Also, the Potency entry in assay [13] was “inactive”. Also, the compound was called inactive in [5] and in assay [7]. For the same compound, the Potency is 26.8 µM (active) in [8], 4.22 µM (active) in assay [10] and 2.66 µM (active) in assay [12].
With `COC(=O)[C@@H](N)CS`, the Potency result in assay [1], in [2], in [3], in assay [4], in assay [6] and in [8] was “inactive” throughout. Besides, the Potency result in [17], in assay [9], in [10], in assay [11], in assay [12] and in assay [13] was “inactive” throughout. Moreover, in [15], the Potency result was “inactive”. Moreover, in assay [5], the call was inactive.
`CC1CS(=O)(=O)CCN1/N=C/c1ccc([N+](=O)[O-])o1` (centres undefined): the Potency result in [1], in assay [2], in assay [4], in assay [6], in [8] and in assay [17] was “inactive” throughout. In addition, the Potency entry in assay [9], in assay [10], in assay [11], in [12], in [13] and in assay [15] was “inactive” in each case. The result in assay [5] and in [7] was inactive.
On to `CN1c2c(nc(N)[nH]c2=O)NCC1CNc1ccc(C(=O)NC(CCC(=O)O)C(=O)O)cc1` (centres undefined), for which the Potency result in [1], in assay [2], in [3], in assay [4], in assay [6] and in assay [8] was “inactive” in each case. The Potency entry in assay [17], in assay [9], in assay [10], in [11], in [12] and in assay [13] was “inactive” each time. In addition, the Potency result in assay [19], in assay [14], in assay [15] and in assay [16] was “inactive” each time. In [5], the compound was called inactive.
Turning to `CCN(CC)c1ccc(C(=C2C=CC(=[N+](CC)CC)C=C2)c2ccccc2)cc1`, the Potency result in assay [1], in assay [2], in assay [3], in assay [4], in assay [6] and in assay [14] was “inactive” each time. Further, the result in assay [5] and in [7] was inactive. Further, the Potency was 1.51 µM (active) in [9]; 0.0944 µM (active) in assay [10]; 0.106 µM (active) in assay [12]; 2.39 µM (active) in [13]; 2.66 µM (active) in [15]; 0.473 µM (active) in [16].

The values are drawn from PubChem BioAssay (Tox21).
